The other results are listed elsewhere or left out. The hit rate among all sequences tested is not known here.
B1: VH:VL chains; a variant is named by its letters at X, in order (parent)
chain 1: QVQLVQSGAEVKKPGASVKVSCKASGYTFTDYXMHWVRQAPGQGLEWMGXVNPNXXXTTYNQKFEGRVTMTTDTSTSTAYMELRSLRSDDTAVYYCARXNXLDXWGQGTTVTVSS
chain 2: DIQMTQSPSSLSASVGDRVTITCSVSSSVSSIYLHWYQQKPGKAPKLLIYSTSNLASGVPSRFSGSGSGTDFTLTISSLQPEDFATYYCQVYSGYPLTFGGGTKVEIK

Variants of: B1
Assay: yeast display scFab, FACS + sequencing
Conditions: with MET
Method in brief: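 A yeast surface library of scFab variants carrying heavy-chain CDR mutations went through two magnetic enrichment rounds on Protein A beads coated with HGFR-Fc, then FACS. For sorting, cells were labelled for 3 h at room temperature with 1 nM HGFR-Fc and anti-Myc in PBSB containing 1% milk, and the top 50% of antigen-positive cells were gated. Input and round-3 sorted populations were deep sequenced in two replicates. A sequence was called an antigen binder if it appeared in both antigen-positive samples and a non-binder if it appeared only in the input.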

Row | Variant | antigen binding call
1 | VAETAAAA | no binding
2 | AEARAAGS chain 1 V37I | no binding
3 | VARAADAD | no binding
4 | ATGEGDWS | no binding
5 | VGATSFSA | no binding
6 | YKAGGSGV | binds
7 | YKGGSFGV | no binding
8 | YKKGGSGV | binds
9 | YEKGGDGV | no binding
10 | YKERASGV | no binding
11 | YKGGSSGV | binds
12 | YKGAASGV | no binding
13 | FTGTSAAF | no binding
14 | VTEGDDVF | no binding
15 | YRKGSSWD | binds
16 | YRKGSAWD | binds
17 | DGKEGYWA | no binding
18 | DAEGDDGA | no binding
19 | YRGAGSLD | binds
20 | FRGAGSVD | binds
21 | FRGAGSVA | binds
22 | YRGAGFVD | no binding
23 | YRGAGSVD | binds

Row | Variant | antigen binding call
24 | SKTKSDVA | no binding
25 | SKERGDWV | no binding
26 | VERKGYLA | no binding
27 | VETGNSSA | no binding
28 | AGGGNAGD | no binding
29 | VRGRSSLF | binds
30 | VREAADSF | no binding
31 | VRRGSSLF | binds
32 | VGGTSSAD | no binding
33 | VRRGSSAD | binds
34 | VRGGDDVF | no binding
35 | VRRGSSAF | binds
36 | VRGRSDVF | no binding
37 | DAKENAVY | no binding
38 | YTGGDDVY | no binding
39 | VAEATDLY | no binding
40 | DAGGASLD | no binding
41 | STATADVA | no binding
42 | SAGEGDWV | no binding
43 | AKTRDFVA | no binding
44 | DTAGDAAV | no binding
45 | VRRGSSAS | binds
46 | VKRGSSLF | binds

Row | Variant | antigen binding call
47 | VKETSVLF | no binding
48 | FERTSALF | no binding
49 | VRTEDDAS | no binding
50 | FKAEAFSF | no binding
51 | VAKRDSAS | no binding
52 | FKRGSSLF | binds
53 | VAGTGSSV | no binding
54 | DAEATDGA | no binding
55 | DATGGDGY | no binding
56 | DTGGSASA | no binding
57 | YAKRDAGD | no binding
58 | YRKRGAAD | binds
59 | YRKRGAVD | binds
60 | YRKRGAGD | binds
61 | YRKGGAVD | binds
62 | AKATADVD | no binding
63 | DTGGGDAV | no binding
64 | YRGAGSAD | binds
65 | YKGAGSAD | no binding
66 | YAGAGSAD | no binding
67 | YRGAGAAD | binds
68 | YKTKSDWV | no binding
69 | YAGKGAWV | no binding

Row | Variant | antigen binding call
70 | YKGKGAWV | binds
71 | YKGKSAWV | binds
72 | VKGKGDWV | no binding
73 | DEGGTDSA | no binding
74 | SKGKGVGA | binds
75 | SEEEGSAA | no binding
76 | YKGKGFAA | no binding
77 | SKAKGSAA | binds
78 | SKGKGSSA | no binding
79 | SKRRSVGA | no binding
80 | SKGKGSAA | binds
81 | YKGKGSAA | binds
82 | AARADSGD | no binding
83 | DEGRSVAA | no binding
84 | DAARAVSS | no binding
85 | VAKADALD | no binding
86 | FKGEGDSA | no binding
87 | VKGKGSAA | binds
88 | YRGKGSAA | binds
89 | VTAESSSF | no binding
90 | VRARGSSF | binds
91 | VRERGSSF | binds
92 | YAEGASSF | no binding

Row | Variant | antigen binding call
93 | VRERGDWF | no binding
94 | YRERGSSF | binds
95 | VRAGGDSF | no binding
96 | AETAGAAA | no binding
97 | DAATAYGS | no binding
98 | FRTKGSGD | binds
99 | FATKGFGD | no binding
100 | FRGKGSGD | binds
101 | FRGTGSGD | no binding
102 | FATRASGD | no binding
103 | VEEEGDGV | no binding
104 | YAGTGFWV | no binding
105 | DEGGTDAV | no binding
106 | FRGKGASV | binds
107 | YKGRASAV | no binding
108 | FKGKGAVV | binds
109 | FREEGFSV | no binding
110 | YKGKGSAV | binds
111 | FREGSASV | no binding
112 | FKGKGAAF | no binding
113 | FRGKGAAV | binds
114 | DATGGSGD | no binding
115 | FKATTVVD chain 1 S88F | no binding

Row | Variant | antigen binding call
116 | YEGGGSAV | no binding
117 | FKGRGAAS | binds
118 | YRGKGSAV | binds
119 | DKGGGFAV | no binding
120 | AKGKGAAV | no binding
121 | FRGKGSAV | binds
122 | FKGKGAAV | binds
123 | YKGGGSAV | binds
124 | VKGKGDAV | no binding
125 | DAGGADAV | no binding
126 | DEGGTDWY | no binding
127 | YTRGAAGY | no binding
128 | YKRESAGY | binds
129 | YKRGDAGY | binds
130 | YKRRDAVY | no binding
131 | YARETDVV | no binding
132 | DGARNAGV | no binding
133 | VTGTGSSA | no binding
134 | FRKGGAGS | binds
135 | YRKGGFSS | no binding
136 | YRKGGAGS | binds
137 | FRKRSFSS | no binding
138 | YRKGGAAS | binds
